Screening data deposited in PubChem by National Center for Advancing Translational Sciences (NCATS).
HT1080 IDH1KD tx: kills HT-1080 cells with IDH1 knockdown. HT-1080 IDH1 knockdown viability, ATP luminescence, 48 h. Potency, µM (top dose mostly 46.1 µM), usual class: cytotoxic. 360,000 tested, 2% active. AID 686971
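Cytotoxicity counter-line: IDH1KD HT-1080, 48 h, CellTiter-Glo. Curves classed by r2, magnitude and activity.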
SW480 rereplic: inducers of DNA re-replication in SW480 colon cancer cells; SW480 DNA re-replication, Hoechst DNA content imaging, 48 h; Potency, µM (top dose mostly 46.1 µM), hits mostly activators; 340,000 tested, 1.8% active; AID 624297; note: nearly all actives have a fitted effect of over 55% in size
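Readout is total intensity of Hoechst-stained nuclei, excited at 405 nm and collected at 500-530 nm. Compound treatment lasted 48 hr at 37 C in 5% CO2 before staining.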
HT1080-NT tox: kills 2HG-producing HT-1080-NT fibrosarcoma cells; HT-1080-NT fibrosarcoma viability, CellTiter-Glo ATP luminescence, 48 h; 360,000 tested, 1.6% active; Potency, µM (titrated, usually from 46.1 µM), hits mostly cytotoxic;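 note: NT is the 2HG producing partner of a matched IDH1 knockdown line; nearly all actives have a fitted effect of over 55% in size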
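HT-1080-NT; 750 cells/well; 5% FBS RPMI; 48 h compound, 37 degrees C; CellTiter-Glo luminescence; curve fitting and curve-class assignment.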
KB-3-1 tox: kills parental KB-3-1 adenocarcinoma cells | KB-3-1 viability, CellTiter-Glo ATP luminescence, 72 h | Potency, µM (top dose mostly 46.1 µM), usual class: cytotoxic | 400,000 tested, 1.4% active | AID 1347075; note: nearly all actives have a fitted effect of over 60% in size
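Viability of parental KB-3-1 cells, measured by CellTiter-Glo luminescence, followed a 72 h incubation at 37 °C with pinned compounds in phenol-red-free DMEM containing 10% FBS.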
KB-V1 cytotox: KB-V1 MDR subline cytotoxicity; KB-V1 MDR cells viability, CellTiter-Glo, 72 h; Potency, µM (titrated, usually from 46.1 µM), actives largely listed as cytotoxic; 400,000 tested, 3.4% active; note: nearly all actives have a fitted effect of over 60% in size
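KB-V1 cells (P-gp-expressing MDR subline of KB-3-1) in phenol-red-free DMEM with 10% FBS were exposed to library compounds over a concentration series for 72 h at 37 degrees C. Viability read by CellTiter-Glo luminescence; concentration-effect curves fitted after normalization.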
MCF10A rerep: induces DNA re-replication in MCF 10a normal breast cells | MCF 10A DNA re-replication, Hoechst nuclear intensity, 48 h | Potency, µM (titrated, usually from 46.1 µM), hits mostly activators | 350,000 tested, 2.9% active | AID 624296; note: nearly all actives have a fitted effect of over 50% in size
Large screens that a line does not name were inactive; ! = not confirmed by another sample. Most compounds without a hit are left out; they make up all but 7.9% or so of the library. Calls come from the whole dose curve; as a rule, active = well fitted curve in the direction sought with a large enough effect; inconclusive = small, poorly fitted or top-dose-only effect, or another doubt; inactive = no such curve, though single readings can be large; an effect the other way counts as inactive or inconclusive.

COc1cccc(N2CCN(C(=O)CC(NC(=O)c3ccccc3)c3ccccc3)CC2)c1 (stereo unspecified)	none
CC(C)(C)c1ccc(-c2conc2N)cc1	HT1080 IDH1KD tx inconclusive, SW480 rereplic inconclusive, HT1080-NT tox inconclusive, MCF10A rerep 18µM
O=C(O)COc1ccc(/C=C2/SC(=S)N(Cc3ccccc3)C2=O)cc1	none
CC1CC(N(C(=O)c2ccco2)c2ccccc2)c2ccccc2N1C(=O)c1ccco1 (stereo unspecified)	SW480 rereplic inconclusive
CCc1ccc2oc(-c3ccc(C)c(NC(=O)COc4ccc(Cl)cc4)c3)nc2c1	none (no result: HT1080 IDH1KD tx, SW480 rereplic, HT1080-NT tox, MCF10A rerep)
CCOc1ccc(C(=O)COC(=O)Cc2n[nH]c(=O)c3ccccc23)cc1	HT1080 IDH1KD tx 5.2µM, SW480 rereplic 2.6µM, HT1080-NT tox 6.5µM, KB-3-1 tox 4.1µM, KB-V1 cytotox 4.6µM, MCF10A rerep 1.6µM
COc1ccc(C(C[N+](=O)[O-])c2c(C)cc3ccccn23)cc1 (stereo unspecified)	HT1080 IDH1KD tx inconclusive, SW480 rereplic inconclusive, HT1080-NT tox inconclusive, MCF10A rerep 21µM
Cc1cccc(N2CCN(CCCNC(=O)Cn3ncc4c([nH]c5ccccc54)c3=O)CC2C)c1 (stereo unspecified)	none (no result: HT1080 IDH1KD tx, SW480 rereplic, HT1080-NT tox, MCF10A rerep)
Cc1ccc(-c2cccc(C(=O)NCCc3ccccc3)n2)c2ccccc12	SW480 rereplic inconclusive
Cc1ccc(-c2csc(/C(C#N)=C(\O)CCl)n2)cc1	MCF10A rerep 16µM
CCOC(=O)c1c(-c2ccccc2)oc2ccc(O)c(CN3CCN(C)CC3)c12	HT1080 IDH1KD tx inconclusive, HT1080-NT tox inconclusive, KB-3-1 tox inconclusive, KB-V1 cytotox 21µM, MCF10A rerep 23µM
Cc1ccc(OCC(=O)N2CCN(c3nnc(-c4ccccc4)c4ccccc34)CC2)cc1	HT1080 IDH1KD tx inconclusive, SW480 rereplic inconclusive, HT1080-NT tox inconclusive, KB-3-1 tox inconclusive, KB-V1 cytotox 4.1µM, MCF10A rerep inconclusive
OCCN1CCN(CC(O)COc2ccc(Cl)cc2)CC1 (stereo unspecified)	MCF10A rerep inconclusive
CN1CCN(S(=O)(=O)c2cccc(C#N)c2)C(c2ccccc2)C1 (stereo unspecified)	none
O=C(NCc1ccccc1)C(c1c(F)cccc1Cl)N(C(=O)c1csnn1)C1CC1 (stereo unspecified)	MCF10A rerep inconclusive
O=C1CCC[C@@H]2CC(N(Cc3cc4ccccc4s3)c3ccccc3)C[C@@H]3CCN1[C@H]23 (stereo partly specified)	none (no result: HT1080 IDH1KD tx, SW480 rereplic, HT1080-NT tox, MCF10A rerep)
CN1Cc2c(N3CCOCC3)nc3sc(C(=O)c4ccccc4)c(N)c3c2CC1(C)C	SW480 rereplic inconclusive, MCF10A rerep 21µM
CN(C)/C=N/c1c(C#N)cnn1-c1ccccc1	MCF10A rerep inconclusive
CCn1cc(CN2CCCC(C(=O)c3ccc(-c4ccccc4)c(F)c3)C2)cn1 (stereo unspecified)	HT1080 IDH1KD tx 20.6µM, SW480 rereplic inconclusive, HT1080-NT tox inconclusive
Clc1ccc(C2=NN(c3ccccc3)C(c3ccco3)C2)cc1 (stereo unspecified)	SW480 rereplic 3.66µM, MCF10A rerep 0.731µM
CCOc1cccc(C(=O)Nc2cccc(-c3nnc(-c4ccc(C)cc4)o3)c2)c1	KB-3-1 tox 13µM, KB-V1 cytotox inconclusive, MCF10A rerep 3.7µM
COc1cccc(/C=N/n2c(=O)[nH]c3ccccc32)c1OC	SW480 rereplic 4.11µM
O=C(c1ccco1)N1CCN(C(=O)C(Sc2ccccc2)c2ccccc2)CC1 (stereo unspecified)	KB-3-1 tox inconclusive, KB-V1 cytotox 21µM, MCF10A rerep inconclusive
OCCN1CCN(CC(O)COc2ccc(C34CC5CC(CC(C5)C3)C4)cc2)CC1 (stereo unspecified)	HT1080 IDH1KD tx 23µM, SW480 rereplic inconclusive, HT1080-NT tox 18µM, KB-3-1 tox inconclusive, MCF10A rerep 12µM
COc1ccc(CC(=O)Nc2cccc(-c3nnc(-c4ccc(C)cc4)o3)c2)cc1OC	HT1080 IDH1KD tx inconclusive, HT1080-NT tox inconclusive, KB-V1 cytotox 4.1µM, MCF10A rerep inconclusive
CC(C)(C)C(=O)NC(=S)NNC(=O)C(c1ccccc1)c1ccccc1	HT1080 IDH1KD tx 11.6µM, SW480 rereplic inconclusive, HT1080-NT tox 18.4µM, KB-3-1 tox inconclusive, KB-V1 cytotox inconclusive
COc1ccc(C(c2nnnn2Cc2ccccc2)N2CCN(C(=O)c3ccco3)CC2)cc1 (stereo unspecified)	none
Cc1c(Br)c([N+](=O)[O-])nn1CCCC(=O)Nc1sc2c(c1C(N)=O)CCC(C)C2 (stereo unspecified)	KB-3-1 tox inconclusive, KB-V1 cytotox 8.2µM
Cc1ccc(NC(=O)CCC(=O)N/N=C/c2cccnc2)cc1	MCF10A rerep inconclusive
C=CCOc1ccc(C(=O)Nc2ccccc2C(=O)NCc2cccnc2)cc1	HT1080 IDH1KD tx 23.1µM, SW480 rereplic inconclusive, HT1080-NT tox 20.6µM, KB-3-1 tox 5.17µM, KB-V1 cytotox 3.66µM, MCF10A rerep inconclusive
O=S(=O)(c1ccccc1)N1CCN(S(=O)(=O)c2ccccc2)c2ccccc21	KB-V1 cytotox 20.6µM
CCC(Oc1ccccc1)C(=O)Nc1ccccc1C(=O)N1CCCCC1 (stereo unspecified)	KB-V1 cytotox 12µM
COc1ccc(NC2=Nc3ccccc3N3C2=Nc2c(c(C)nn2-c2ccc(C)cc2)C3c2cccnc2)cc1 (stereo unspecified)	SW480 rereplic 2.9µM, KB-V1 cytotox inconclusive, MCF10A rerep 4.6µM
O=c1c(Cl)c(Cl)cnn1-c1ccccc1	HT1080 IDH1KD tx 4.6µM, SW480 rereplic 4.1µM, HT1080-NT tox 4.1µM, KB-3-1 tox 18µM, MCF10A rerep 3.7µM
NC(=O)c1ccsc1NC(=O)CSc1n[nH]c(N)n1	none
Cc1ccc2[nH]c(=O)c(CN(CC3CCCO3)C(=S)Nc3ccccc3)cc2c1 (stereo unspecified)	SW480 rereplic inconclusive, KB-3-1 tox inconclusive, KB-V1 cytotox 4.11µM, MCF10A rerep inconclusive
Cc1ccc2c(c1)N(CCCC(=O)NCCCN1CCCCC1)C(=O)CO2	none
COc1ccc(S(=O)(=O)N2CCCCCC2)cc1N(C)S(=O)(=O)c1ccc(Cl)cc1	HT1080-NT tox inconclusive, KB-V1 cytotox 20.6µM
CC(C)c1ccc(OCC(=O)Nc2c(Cl)ccc3nsnc23)cc1	none (no result: HT1080 IDH1KD tx, SW480 rereplic, HT1080-NT tox, MCF10A rerep)
O=C(OCc1cccc(Cl)c1)c1cc(S(=O)(=O)N2CCCCC2)ccc1N1CCOCC1	KB-3-1 tox inconclusive, KB-V1 cytotox inconclusive, MCF10A rerep inconclusive
O=C(CSc1nc2cc3ccccc3cc2[nH]1)Nc1ccc(F)cc1	HT1080 IDH1KD tx inconclusive, HT1080-NT tox inconclusive, KB-V1 cytotox 16µM!
Nc1ccc(S(=O)(=O)NCC(=O)OCCOc2ccccc2)cc1[N+](=O)[O-]	MCF10A rerep 15µM
O=C(OCc1cccc(C(F)(F)F)c1)c1cc([N+](=O)[O-])ccc1N1CCOCC1	KB-V1 cytotox inconclusive
CCCCOc1ccc(C(=O)NCC(=O)NCC(c2cccs2)N2CCOCC2)cc1 (stereo unspecified)	KB-V1 cytotox inconclusive
